# Measured values taken from PubChem BioAssay (EPA / NIEHS).
# Inconclusive results are not listed. Some compounds were tested as several samples or in several runs, with calls that do not always agree. The source made the active and inactive calls. Rule for the calls, unless noted: active = hit-call score of the fitted dose curve at least 0.9, where 1 is the maximum; inactive = score below 0.9.
# Legend:
# CD69, CD69 (gene 969) = assay: BSK_LPS_CD69: BioMAP Diversity Plus: LPS Assay for CD69 Biomarker Activity (AID 2284303); details: primary human HUVEC with PBMC
# Summary of the method: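 CD69 surface levels were read by ELISA after 24 h chemical treatment of an LPS-stimulated HUVEC plus PBMC co-culture; positive-direction fit against DMSO vehicle.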
# IYD (gene 389434) = assay: CCTE_GLTED_hIYD: CCTE's human Iodotyrosine Deiodinase (xIYD) Inhibition Assay, Great Lakes Toxicology and Ecology Division (GLTED) Lab (AID 2284317; active = hit-call score of the fitted dose curve at least 0.9, where 1 is the maximum;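 note: cell-free human IYD enzyme made in baculovirus insect cells; iodide freed from monoiodotyrosine measured by cerium arsenite color change at 420 nm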)
# Summary of the method: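 In the IYD assay, iodide released from MIT by insect-cell-expressed human enzyme was quantified after 3 h via Sandell-Kolthoff rate at 420 nm, with plate-wise normalization to MNT and solvent controls.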
# [1] = CCTE_Deisenroth_5AR_NBTE_donor: CCTE's 5alpha-reductase NanoBRET Target Engagement Assay […], Deisenroth Lab (AID 2284319); details: actives raise or lower the signal
# Summary of the method: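 HEK293T cells were reverse transfected with an SRD5A2-NanoLuc vector for 20 h, exposed to test chemical (8 points, 10 nM - 29.9 uM) for 3 h, then testosterone tracer for 2 h more. Donor luminescence (460 nm) was read; bidirectional fit versus DMSO.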
# [2] = CCTE_Deisenroth_5AR_NBTE_acceptor: CCTE's 5alpha-reductase NanoBRET Target Engagement Assay - Autofluorescence Screen, Deisenroth Lab (AID 2284321); details: actives raise or lower the signal;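 note: compound fluorescence in the acceptor channel under 460 nm excitation flags autofluorescence artifacts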
# Summary of the method: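 Acceptor fluorescence intensity was read as an artifact-detection endpoint. Test chemicals at an assumed nominal 100 uM were excited at 460 nm across three independent runs. Activity was fitted bidirectionally against DMSO.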
# SRD5A2 (gene 6716) = assay: CCTE_Deisenroth_5AR_NBTE_ratio: CCTE's 5alpha-reductase NanoBRET Target Engagement Assay - Ratio, Deisenroth Lab (AID 2284322); details: actives raise or lower the signal
# Summary of the method: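 HEK293T cells transiently expressing an SRD5A2-NanoLuc fusion (20 h post-transfection) were exposed to test chemical (10 nM - 29.9 uM, 8 points) for 3 h, then testosterone tracer for a further 2 h. Acceptor/donor BRET ratio was fitted bidirectionally against DMSO baseline.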
# TTR (gene 7276) = assay: CCTE_GLTED_hTTR_0.5uM: CCTE's human Transthyretin (hTTR) Inhibition Assay, with 0.5uM TTR, Great Lakes Toxicology and Ecology Division (GLTED) Lab (AID 2284320)
# Summary of the method: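 Probe (ANSA) displacement from 0.5 uM human transthyretin was followed by fluorescence (ex 380, em 475) after a 2 h incubation with chemical. Activity was scored as signal loss and fitted positively relative to DMSO.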
# [3] = IUF_NPC2b_neuronal_migration_120hr: Leibniz Research Institute for Environmental Medicine (IUF) 120-hour Neural Progenitor Cell Migration Assay for Neuron Migration (NPC2b) (AID 2284300)
# Summary of the method: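 Read-out is mean distance from sphere edge to each TUBB3-positive neuron at 120 h, expressed relative to radial glia migration distance and to DMSO baseline. Single 0.3 mm human NPC spheres differentiated on laminin under continuous compound exposure.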
# [4] = IUF_NPC3_neuronal_differentiation_120hr: Leibniz Research Institute for Environmental Medicine (IUF) 120-hour Neuronal Differentiation Assay (NPC3) (AID 2284301)
# Summary of the method: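 hNPC spheres, PDL/laminin, DMEM/F12 3:1 + 1% N2, 37C, 5% CO2; 7 concentrations + solvent control, 5 d exposure, half-change day 3. Fix 120 h; TUBB3/Hoechst ICC, CNN neuron calling; % neurons vs nuclei, DMSO-normalized.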
# [5] = IUF_NPC4_neurite_length_120hr: Leibniz Research Institute for Environmental Medicine (IUF) 120-hour Neuronal Morphology Assay for Neurite Length (NPC4) (AID 2284302)
# Summary of the method: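 hNPC spheres (0.3 mm, fetal brain GW 16-19) on PDL/laminin, DMEM:F12 3:1 + 1% N2, 37C 5% CO2; 7 concs + solvent control, day 0-5, half medium change d3; fix 120 h, TUBB3 ICC, mean neurite length um vs DMSO.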
# [6] = IUF_NPC5_oligodendrocyte_differentiation_120hr: Leibniz Research Institute for Environmental Medicine (IUF) 120-hour Oligodendrocyte Differentiation Assay (NPC5) (AID 2284304; active = hit-call score of the fitted dose curve at least 0.9, where 1 is the maximum;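 note: primary human fetal neural progenitor spheres plated to migrate and differentiate; share of O4-positive cells among Hoechst nuclei found by CNN image analysis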)
# Summary of the method: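 Oligodendrocyte differentiation was scored after 120 h as the O4-positive share of Hoechst-stained nuclei across the neurosphere migration area, using a trained convolutional neural network on high-content fluorescence images. Human fetal neural progenitor spheres were dosed from day 0, normalised to DMSO.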
# [7] = IUF_NPC4_neurite_area_120hr: Leibniz Research Institute for Environmental Medicine (IUF) 120-hour Neuronal Morphology Assay for Neurite Area (NPC4) (AID 2284305; active = hit-call score of the fitted dose curve at least 0.9, where 1 is the maximum)
# Summary of the method: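 hNPC spheres on PDL/laminin, N2 medium, 37C/5% CO2; dosed day 0, half-medium refresh day 3; fixed 120 h; TUBB3/Hoechst ICC, high-content imaging; neurite area = mean pixels per neuron (nuclei excluded); DMSO baseline, max 0.1%.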
# [8] = IUF_NPC2-5_cytotoxicity_72hr: Cytotoxicity Assessment at 72 hours in the Leibniz Research Institute for Environmental Medicine (IUF) Neural Progenitor Cell Migration and Differentiation Assay for Cytotoxicity (NPC2-5) (AID 2284306; active = hit-call score of the fitted dose curve at least 0.9, where 1 is the maximum;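 note: LDH release into supernatant measured by resorufin fluorescence marking membrane damage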)
# Summary of the method: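 hNPC spheres (0.3 mm), PDL/laminin, DMEM/F12 3:1 + 1% N2; cpd from d0, 7 concs + SC, DMSO max 0.1%; half-medium refresh d3. Readout: supernatant LDH via resorufin fluorescence (RFU), 72 h; gain-of-signal fit.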
# [9] = IUF_NPC2-5_cytotoxicity_120hr: Cytotoxicity Assessment at 120 hours in the Leibniz Research Institute for Environmental Medicine (IUF) Neural Progenitor Cell Migration and Differentiation Assay (NPC2-5) (AID 2284307; active = hit-call score of the fitted dose curve at least 0.9, where 1 is the maximum)
# Summary of the method: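 Sphere plating starts differentiation and exposure together at day 0. Compound solution is half-replaced on day 3. At 120 h, medium supernatant is taken for an LDH membrane-integrity read based on resazurin reduction to resorufin fluorescence.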
# [10] = IUF_NPC2-5_cell_number_120hr: Cell Number Assessment at 120 hours in the Leibniz Research Institute for Environmental Medicine (IUF) Neural Progenitor Cell Migration and Differentiation Assay (NPC2-5) (AID 2284308);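 note: count of Hoechst-stained nuclei in migration zone around plated human neural progenitor spheres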
# Summary of the method: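 hNPC spheres, one per well, PDL/laminin, N2 medium, 37C, 5% CO2. Dosing day 0 → half-medium change with fresh compound day 3 → fix 120 h. Readout: Hoechst+ nuclei count, migration area; 7 concentrations plus solvent control.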
# [11] = IUF_NPC2-5_viability_120hr: Viability Assessment at 120 hours in the Leibniz Research Institute for Environmental Medicine (IUF) Neural Progenitor Cell Migration and Differentiation Assay (NPC2-5) (AID 2284312)
# Summary of the method: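 Human fetal neural progenitor spheres (0.3 mm) plated on poly-D-lysine/laminin in N2 differentiation medium, exposed 120 h with half-medium refresh at day 3. Viability by alamar blue resazurin fluorescence; 7 concentrations, DMSO max 0.1%.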
# [12] = CCTE_Mundy_HCI_iCellGluta_NOG_NeuriteLength: CCTE's Neurite Outgrowth Assay in iCellGluta cells for Neurite Length, Mundy Lab (AID 2284318; active = hit-call score of the fitted dose curve at least 0.9, where 1 is the maximum)
# Summary of the method: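 Automated high-content imaging of betaIII-tubulin (Alexa Fluor-488) and Hoechst-stained cells gave neurite length, normalized to the DMSO baseline.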
# [13] = VALA_TUBHUV_Agonist_CellCount: Viability Assessment in the VALA Sciences human Umbilical Vein Endothelial Tubule Formation (TUBHUV) Agonism Assay (AID 2284309; active = hit-call score of the fitted dose curve at least 0.9, where 1 is the maximum)
# Summary of the method: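 Viability endpoint by fluorescent imaging of fixed nuclear/CD31-stained HUVEC–HDF co-cultures. Readout is cell count, fitted upward against 0.1% DMSO. Compound exposure was 72 h in 10 ng/ml VEGF, after 3-day co-culture priming.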
# [14] = VALA_TUBHUV_Antagonist_CellCount: Viability Assessment in the VALA Sciences human Umbilical Vein Endothelial Tubule Formation (TUBHUV) Antagonism Assay (AID 2284310; active = hit-call score of the fitted dose curve at least 0.9, where 1 is the maximum)
# Summary of the method: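 Read-out is imaged cell count after nuclear and CD31 staining, fitted against 0.1% DMSO vehicle. Compounds were added for 3 days, in 10 ng/ml VEGF assay medium, to HUVEC–HDF co-cultures pre-grown 3 days.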
# [15] = VALA_MIGHUV2_Bcatenin: VALA Sciences human Umbilical Vein Endothelial Cell Migration (MIGHUV) Assay, Nuclear Translocation of beta-Catenin after Recovery (AID 2284315; active = hit-call score of the fitted dose curve at least 0.9, where 1 is the maximum)
# Summary of the method: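 Nuclear beta-catenin imaged by immunofluorescence with Hoechst counterstain in fixed HUVEC, 24 h after scratch wounding and chemical addition. Six-point concentration-response in triplicate; activity scored as signal increase over 0.1% DMSO vehicle.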
# [16] = VALA_MIGHUV2_WoundArea: VALA Sciences human Umbilical Vein Endothelial Cell Migration (MIGHUV) Assay, Area of Scratch Wound after Recovery (AID 2284316; active = hit-call score of the fitted dose curve at least 0.9, where 1 is the maximum)
# Summary of the method: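 Wound-area endpoint read by fluorescence imaging of Hoechst-stained nuclei after a 24 h recovery period following scratch of HUVEC monolayers (9000 cells/well). Chemicals dosed within 30 min post-scratch, triplicate 6-point series, 0.1% DMSO vehicle; Cytochalasin D positive control.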
smiles,measurement,setting,value
CC(O)C(F)(F)C(F)(F)F (stereo unspecified),outcome,"CD69, CD69 (gene 969)",inactive
CCCCCCCc1ccc(O)cc1,AC50,IYD (gene 389434),52.4 µM (active)
ClC1=C(Cl)C2(Cl)C3C(Cl)C(Cl)CC3C1(Cl)C2(Cl)Cl (stereo unspecified),outcome,[1],inactive
same,outcome,[2],inactive
same,outcome,SRD5A2 (gene 6716),inactive
NC(=O)C(F)(F)C(F)(F)F,outcome,"CD69, CD69 (gene 969)",inactive
OCC(F)(F)OC(F)(F)C(F)(F)OC(F)(F)C(F)(F)OC(F)(F)CO,outcome,"CD69, CD69 (gene 969)",inactive
same,AC50,TTR (gene 7276),9.52 µM (active)
O=S1(=O)OCC2C(CO1)C1(Cl)C(Cl)=C(Cl)C2(Cl)C1(Cl)Cl (stereo unspecified),outcome,[3],inactive
same,outcome,[4],inactive
same,outcome,[5],inactive
same,AC50,[6],0.403 µM (active)
same,outcome,[7],inactive
same,outcome,[8],inactive
same,outcome,[9],inactive
same,outcome,[10],inactive
same,outcome,[11],inactive
O=C(O)C(F)(F)OC(F)(F)C(F)(F)OC(F)(F)C(=O)O,outcome,"CD69, CD69 (gene 969)",inactive
same,outcome,[12],inactive
same,AC50,TTR (gene 7276),0.746 µM (active)
CCCN(CCC)c1c([N+](=O)[O-])cc(C(C)C)cc1[N+](=O)[O-],outcome,[1],inactive
same,outcome,[2],inactive
same,outcome,SRD5A2 (gene 6716),inactive
O=S(=O)(F)C(F)(F)C(F)(F)C(F)(F)C(F)(F)C(F)(F)C(F)(F)C(F)(F)C(F)(F)F,outcome,"CD69, CD69 (gene 969)",inactive
same,AC50,TTR (gene 7276),55 µM (active)
COP(=O)(CCC(=O)NCO)OC,AC50,"CD69, CD69 (gene 969)",0.15 µM (active)
same,outcome,"CD69, CD69 (gene 969)",inactive
c1ccc2c(c1)Nc1ccccc1S2,outcome,[1],inactive
same,outcome,[2],inactive
same,AC50,SRD5A2 (gene 6716),23.7 µM (active)
CCCCOCCOP(=O)(OCCOCCCC)OCCOCCCC,outcome,[3],inactive
same,outcome,[4],inactive
same,outcome,[5],inactive
same,AC50,[6],3.24 µM (active)
same,outcome,[7],inactive
same,outcome,[9],inactive
same,outcome,[10],inactive
same,outcome,[11],inactive
FC(F)(F)C(F)(C(F)(F)F)C(F)(F)C(F)(F)CC1CO1 (stereo unspecified),outcome,"CD69, CD69 (gene 969)",inactive
Cc1ccc(N)cc1N,outcome,[13],inactive
same,outcome,[14],inactive
same,outcome,[15],inactive
same,outcome,[16],inactive
CCCCc1ccc(O)cc1,outcome,IYD (gene 389434),inactive
CO/N=C(/C(=O)OC)c1ccccc1COc1ccccc1C,outcome,[3],inactive
same,AC50,[4],2.33 µM (active)
same,outcome,[5],inactive
same,AC50,[6],13.9 µM (active)
same,outcome,[7],inactive
same,outcome,[8],inactive
same,outcome,[9],inactive
same,AC50,[10],19.7 µM (active)
same,outcome,[11],inactive
same,AC50,[12],19.7 µM (active)
O=C(O)C(F)(F)OC(F)(F)C(F)(F)OC(F)(F)F,outcome,"CD69, CD69 (gene 969)",inactive
same,outcome,[12],inactive
same,AC50,TTR (gene 7276),3.59 µM (active)
OCC(F)(F)OC(F)(F)C(F)(F)OC(F)(F)C(F)(F)OC(F)(F)F,AC50,"CD69, CD69 (gene 969)",6.46 µM (active)
same,outcome,"CD69, CD69 (gene 969)",inactive
same,AC50,TTR (gene 7276),51.7 µM (active)
O=C(O)C(F)(OC(F)(F)C(F)(F)C(F)(F)F)C(F)(F)F (stereo unspecified),outcome,[3],inactive
same,outcome,[4],inactive
same,AC50,[5],0.342 µM (active)
same,outcome,"CD69, CD69 (gene 969)",inactive
same,outcome,[6],inactive
same,AC50,[7],0.338 µM (active)
same,outcome,[8],inactive
same,outcome,[9],inactive
same,outcome,[10],inactive
same,outcome,[11],inactive
same,outcome,[12],inactive
